# Source: PubChem (National Center for Advancing Translational Sciences (NCATS))
# Chronic BCR inh: chronic active BCR signaling inhibition; ABC-DLBCL IkBa-CBG/CBR reporter, luminescence ratio, 4 h; Potency, µM (series often up to 46.1 µM), most hits filed as inhibitors; 340,000 compounds, 0.05% hits; active means well fitted inhibition curve with a large enough effect in the signal ratio, with a control signal flat, not every such curve was filed as active; inconclusive means small, poorly fitted or top-dose-only effect, or effect the other way, or a change in a side signal; the % refers to the signal ratio
#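 Doxycycline induced both beetle luciferases in TMD8 lymphoma cells; IKK-driven degradation limits the IkappaBalpha-fused green signal, while red luminescence normalises for cell number and nonspecific effects. Compounds tested up to 46 uM, 4 hrs.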
# MBNL1-CUG inh: MBNL1-poly(CUG) RNA binding inhibition | TR-FRET MBNL1-His/biotin-(CUG)12 binding, 665/545 ratio | Potency, µM (highest dose often 57.5 µM), actives largely listed as inhibitors | AID 2675 | 280,000 compounds, 0.036% hits | Q9NR56; active means well fitted inhibition curve with a large enough effect in the signal ratio, with a control signal flat, not every such curve was filed as active; inconclusive means small, poorly fitted or top-dose-only effect, or effect the other way, or a change in a side signal; inactive means no such curve, though single readings can be large or run the other way; the % refers to the signal ratio
# Target sequence (Q9NR56 whole entry, looked up): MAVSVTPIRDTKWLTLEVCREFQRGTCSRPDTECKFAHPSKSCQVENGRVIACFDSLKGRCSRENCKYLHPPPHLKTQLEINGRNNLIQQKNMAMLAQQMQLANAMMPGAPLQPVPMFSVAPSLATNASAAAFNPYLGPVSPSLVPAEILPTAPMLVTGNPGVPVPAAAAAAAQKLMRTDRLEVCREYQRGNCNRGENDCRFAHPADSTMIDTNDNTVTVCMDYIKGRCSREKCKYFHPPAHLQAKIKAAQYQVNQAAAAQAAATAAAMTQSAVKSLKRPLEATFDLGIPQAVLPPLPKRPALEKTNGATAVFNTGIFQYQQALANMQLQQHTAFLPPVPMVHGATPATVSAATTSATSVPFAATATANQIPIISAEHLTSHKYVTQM
#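 TR-FRET between His-tagged MBNL1 and biotin-(CUG)12 RNA, detected with Tb anti-His antibody (0.055 ng/ul) and streptavidin-XL665 (5 nM), 60 min at room temperature. Compounds titrated 92 nM to 58 uM; 665/545 nm ratio normalized to buffer and complex controls.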
# Anesthetic bind: binds horse apoferritin like a general anesthetic | P02791 | apoferritin/1-aminoanthracene competitive binding, fluorescence | Potency, µM (titrated, usually from 77.5 µM), hits mostly inhibitors | 350,000 compounds, 0.074% hits | AID 485281; further: nearly all actives have a fitted effect of over 20% in size
# Target sequence (P02791 2-175 limits assumed): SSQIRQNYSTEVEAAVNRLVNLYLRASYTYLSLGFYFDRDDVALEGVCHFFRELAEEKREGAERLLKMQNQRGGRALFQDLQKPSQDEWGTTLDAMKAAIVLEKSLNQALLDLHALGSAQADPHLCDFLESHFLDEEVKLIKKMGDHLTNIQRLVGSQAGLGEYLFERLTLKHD
#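 Probe: 1-aminoanthracene (50% saturated, PBS). Protein: horse-spleen apoferritin, 10 uM. Incubation: 10 min, room temperature. Detection: 380 nm excitation, 535 nm emission. Analysis: normalized response, four-parameter Hill.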
# B2AR arrestin: agonists driving beta-arrestin recruitment to human beta2-adrenergic receptor; P07550; beta-arrestin recruitment to beta2AR, cell-based reporter; Potency, µM (highest dose often 46.1 µM), hits mostly activators; 330,000 compounds, 0.02% hits; further: nearly all actives have a fitted effect of over 65% in size
# GLS inh: inhibitors of human glutaminase (GLS); O94925; 410,000 compounds, 0.21% hits; GLS enzymatic activity, qHTS titration; AID 624170; Potency, µM (doses to about 45.5 µM), usual class: inhibitors
#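 Enzyme dispensed in phosphate buffer (45 mM, pH 8.2, 0.02% Tween-20), compounds pinned in, then 1 mM L-glutamine solution and the glutamate oxidase–HRP–Amplex Red mix added; fluorescence read immediately and again after 30 min at room temperature.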
# MBNL1 TRFRET: MBNL1-poly(CUG) RNA binding inhibition confirmed | TR-FRET MBNL1-His / biotin-(CUG)12 binding, 60 min | Potency, µM (top dose mostly 57.6 µM), actives largely listed as inhibitors | 140 compounds, 50% hits | shares compounds with MBNL1-CUG inh
# MBNL1 AlphaScrn: MBNL1-CUG RNA binding inhibition, AlphaScreen validation. shares compounds with MBNL1-CUG inh. AlphaScreen MBNL1-His / biotin-(CUG)12 binding. Potency, µM (series often up to 57.7 µM), hits mostly inhibitors. 140 compounds, 30% hits
# Menin-MLL HTRF: MBNL1-CUG RNA binding inhibitor counterscreen activity. shares compounds with MBNL1-CUG inh. Potency, µM (titrated, usually from 57.6 µM), actives largely listed as inhibitors. 120 compounds, 20% hits. His-Menin/biotin-MLL peptide TR-FRET counterscreen
# GLS hit conf: glutaminase (human) inhibition, hit confirmation; shares compounds with GLS inh; biochemical glutaminase enzyme inhibition assay; Potency, µM (doses to about 46.1 µM), hits mostly inhibitors; 35 tested, under 10 active; AID 624261; calls by dose curve
# HRP GOx counter: counter-screen for glutaminase inhibitors: HRP coupled enzyme inhibition; shares compounds with GLS inh; HRP/glutamate oxidase coupled Amplex Red fluorescence counterscreen; activity change, negative = inhibition, % at 46.1 µM; 35 tested, under 10 active
# GLS HEK tox: reduces HEK-293 viability in glutaminase inhibitor counter-screen; shares compounds with GLS inh; HEK-293 viability, CellTiter-Glo luminescence, 24 h; activity change, negative = cytotoxicity, % at 46.1 µM; 35 tested, under 10 active
# Hits are given with their value; – = inactive; ? = inconclusive; · = no result shown. Only some compounds are listed: those with a hit (about 0.35% of all), similar ones and a draw of the others. Unless noted, the call rests on the fitted dose curve; in most records, active means well fitted curve in the direction sought with a large enough effect; inconclusive means small, poorly fitted or top-dose-only effect, or another doubt; inactive means no such curve, though single readings can be large; an effect the other way counts as inactive or inconclusive.
SMILES,Chronic BCR inh,MBNL1-CUG inh,Anesthetic bind,B2AR arrestin,GLS inh,MBNL1 TRFRET,MBNL1 AlphaScrn,Menin-MLL HTRF,others
CN(C(=O)COC(=O)c1ccc(-c2ccc(O)cc2)cc1)C1CCS(=O)(=O)C1 (stereo unspecified),–,40µM,–,–,–,?,21µM,–,
O=C1N(c2ccc(Cl)c(Cl)c2)CN(Cc2ccccc2)CN1n1cnnc1,–,13µM,–,–,–,16µM,–,?,
COc1ccc(/C=N/Nc2nccnc2Cl)cc1,?,?,–,–,–,?,–,–,
CCCCCCC(=O)O,–,·,·,–,–,·,·,·,
COc1ccc(NC(=O)Nn2cnnc2)cc1OC,–,40µM,–,–,–,26µM,–,?,
C=C1CC2C3C=C(C)C4=CC(=O)CCC4(C)C3CCC2(C)[C@@]1(OC(C)=O)C(C)=O (stereo partly specified),·,·,·,·,–,·,·,·,
O=C(NCCCN1CCCCCC1)c1ccc(CS(=O)(=O)Cc2ccccc2F)o1,–,40µM,–,–,–,?,–,–,
O=C(Nc1ccc(F)c(Cl)c1)Nn1cnnc1,–,40µM,–,–,·,13µM,–,?,
O=C(O)CCCCCCCC(=O)O,–,20µM,–,–,–,?,?,–,
COc1ccccc1NS(=O)(=O)c1cc(NC(=O)C(C)NC(N)=O)ccc1N1CCCC1 (stereo unspecified),–,·,·,–,–,·,·,·,
Cc1ccc(S(=O)(=O)Nc2cc(S(=O)(=O)c3ccc(C)cc3)c(O)c3cccnc23)cc1,·,·,–,·,·,·,·,·,
CC1CCN(CCCNC(=O)c2ccc(CS(=O)(=O)Cc3ccccc3F)o2)CC1,–,–,–,–,–,·,·,·,
O=C1c2c(O)ccc(O)c2C(=O)c2c(NCCNCCO)ccc(NCCNCCO)c21,?,?,?,–,–,1.6µM,?,–,
CCCNC(=O)Nc1cc(OC)c(OC)cc1Cc1nccc2cc(OC)c(OC)cc12,?,25µM,–,–,–,13µM,–,?,
COc1cccc(/C=N/Nc2ncnc(Cl)c2N)c1O,?,·,–,–,–,·,·,·,
O=C(Nc1ccc(F)cc1)Nn1cnnc1,–,–,–,–,–,·,·,·,
COc1ccc(-c2cc(C(=O)NCc3ccccc3)c3c(-c4ccccc4)[nH]nc3n2)cc1,·,·,–,·,–,·,·,·,
COc1ccccc1NS(=O)(=O)c1cc(N)ccc1N1CCOCC1,–,·,·,–,–,·,·,·,
CCOC(=O)CCCCC(=O)c1[nH]c(=O)[nH]c1Cn1cnc2ccccc21,–,10µM,–,–,–,10µM,2.6µM,26µM,
CCCCN(Cc1ccccc1)S(=O)(=O)c1ccc2c(c1)CC(C)N2C(=O)CC (stereo unspecified),·,·,–,·,–,·,·,·,
Cn1c(=O)c2c(ncn2CCO)n(C)c1=O,?,–,–,–,–,–,–,–,
CCCCN1C(=O)NC2NC(=O)NC21 (stereo unspecified),?,5.6µM,–,–,–,3.3µM,1.2µM,?,
COc1ccc(OC)c(S(=O)(=O)Nc2cccc3ccc(O)cc23)c1,·,·,·,·,6.3µM,·,·,·,GLS hit conf=–;HRP GOx counter=?;GLS HEK tox=–
CS(=O)(=O)OCCCNCCCOS(C)(=O)=O,·,·,·,·,–,·,·,·,
COc1ccc(C2=NN(C(C)=O)C(c3cn(-c4ccccc4)nc3-c3cccs3)C2)cc1 (stereo unspecified),·,·,–,·,–,·,·,·,
SMILES,Chronic BCR inh,MBNL1-CUG inh,Anesthetic bind,B2AR arrestin,GLS inh,MBNL1 TRFRET,MBNL1 AlphaScrn,Menin-MLL HTRF,others
COc1ccccc1N1CCN(C(=O)c2cc3c(=O)n(Cc4ccco4)ccc3nc2C)CC1,·,·,–,·,–,·,·,·,
CN(C(=O)c1ccc2c(c1)N(Cc1cccc(Cl)c1)C(=O)c1ccccc1S2(=O)=O)C1CCCCC1,–,·,–,·,–,·,·,·,
COc1ccccc1NS(=O)(=O)c1cc(N)ccc1N1CCCC1,–,·,·,–,?,·,·,·,GLS hit conf=–;HRP GOx counter=?;GLS HEK tox=–
Cc1cc(C)c2sc(N3CCN(C(=O)C4CC4)CC3)nc2c1,–,·,–,·,–,·,·,·,
C[C@@H]1O[C@@H](OC[C@H]2O[C@@H](Oc3c(-c4ccc(O)c(O)c4)oc4cc(O)cc(O)c4c3=O)[C@H](O)[C@@H](O)[C@@H]2O)[C@H](O)[C@H](O)[C@H]1O,–,?,–,–,–,?,?,–,
O=C1c2ccccc2C(=O)c2c(Nc3ccc(CCO)cc3)ccc(O)c21,–,?,–,–,–,·,·,·,
O=C(NCc1ccccc1)c1cnc(N2CCCCC2)c2ccccc12,·,·,–,·,–,·,·,·,
CCO/C=C1/C(=O)N(Cc2ccccc2)C(=O)c2ccccc21,–,16µM,–,–,–,–,52µM,–,
O=C(CSc1n[nH]c(-c2ccncc2)n1)NC1CCS(=O)(=O)C1 (stereo unspecified),–,7.9µM,–,–,–,10µM,–,?,
c1csc(C(c2nnnn2C2CCCCC2)N2CCCC3(CCCCC3)C2)c1 (stereo unspecified),–,25µM,–,–,–,–,–,–,
Cc1ccc(C2=Nc3ccccc3N(CC(=O)Nc3ccccc3F)C(=O)C2)cc1C,·,·,–,·,–,·,·,·,
CN1C(=O)c2cccc3c(S(=O)(=O)Nc4ccc(O)c(C(=O)O)c4)ccc1c23,–,?,–,–,?,·,·,·,GLS hit conf=?;HRP GOx counter=?;GLS HEK tox=–
OC1(c2ccc(Cl)cc2)CCN(Cc2cn[nH]c2-c2ccc(F)cc2)CC1,–,·,–,–,–,·,·,·,
COc1cccc(/C=N/Nc2nccnc2Cl)c1O,?,?,–,–,–,?,3.7µM,–,
OC1(c2ccc(Cl)cc2)CCN(Cc2cn[nH]c2-c2ccccc2)CC1,–,10µM,–,–,–,41µM,–,–,
CN1C(=O)c2cccc3c(S(=O)(=O)NCCc4ccccc4)ccc1c23,–,?,–,–,–,·,·,·,
COc1ccc(CN2CN(c3ccc(Cl)cc3)C(=O)N(n3cnnc3)C2)cc1,–,?,–,–,–,·,·,·,
COc1ccc(C)cc1S(=O)(=O)Nc1ccc(F)c(Cl)c1,–,25µM,–,–,–,–,–,–,
